# Data from PubChem BioAssay (NCATS).
# “And” between values parts separate entries of the source, which are not always exact repeats. Identical values can stand only once. Values without a mark were called inactive. Inconclusive results are not listed. A call without a number means that no potency is given here. The source made the active and inactive calls. Unless noted, the call rests on the fitted dose curve; in most records, active means well fitted curve in the direction sought with a large enough effect; inconclusive means small, poorly fitted or top-dose-only effect, or another doubt; inactive means no such curve, though single readings can be large; an effect the other way counts as inactive or inconclusive.
# Experiments:
# [1] = molecular target: Cytochrome P450 2C9 (Homo sapiens) (UniProt P11712); test: qHTS Assay for Inhibitors and Substrates of Cytochrome P450 2C9 (AID 883); further: nearly all actives have a fitted effect of over 60% in size; further: potency means the concentration at half of the fitted maximal effect
# Outline: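 Turnover of Luciferin-H (100uM, KM) by 10nM human CYP2C9 was measured over 60 min at 37C with NADPH regeneration; inhibitors and some substrates reduce luminescence. Data normalized to sulphaphenazole 57uM.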
# [2] = molecular target: Cytochrome P450 3A4 (Homo sapiens) (UniProt P08684); test: qHTS Assay for Activators of Cytochrome P450 3A4 (AID 885); further: nearly all actives have a fitted effect of over 65% in size; further: potency means the concentration at half of the fitted maximal effect
# Outline: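 Activators are scored by enhanced luminescence from CYP3A4 conversion of luciferin-PPXE (25uM, equal to KM) to luciferin, after 60 min at RT with an NADPH-regenerating system.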
# [3] = molecular target: Cytochrome P450 2C19 (Homo sapiens) (UniProt P33261); test: qHTS Assay for Inhibitors and Substrates of Cytochrome P450 2C19 (AID 899); further: nearly all actives have a fitted effect of over 60% in size; further: potency means the concentration at half of the fitted maximal effect
# Outline: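 Reactions contain 5nM enzyme, 10uM Luciferin-H EGE (KM) and 50mM KPO4; compound preincubates 10 min at 37C, NADPH regeneration starts turnover for 60 min. Luminescence after detection reagent gives activity.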
# [4] = molecular target: Cytochrome P450 2D6 (Homo sapiens) (UniProt P10635); test: qHTS Assay for Inhibitors and Substrates of Cytochrome P450 2D6 (AID 891);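 further: luciferin methyl ether substrate demethylated by CYP2D6 with NADPH regeneration; nearly all actives have a fitted effect of over 60% in size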
# Outline: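 Luminescent read-out of luciferin formed by 5 nM human CYP2D6 demethylating 30 uM Luciferin-ME EGE (Km level) over 60 min at room temperature after NADPH regeneration addition. Data normalized to full inhibition by 1.43 uM quinidine.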
# [5] = qHTS Assay for Identification of Small Molecule Agonists for Hypoxia Response Element Signaling Pathway (AID 914; active means well fitted activation curve with a large enough effect in the signal ratio, with a control signal flat, not every such curve was filed as active; the % refers to the signal ratio); settings: ME-180 (cervical carcinoma) HRE-bla reporter, beta-lactamase ratio, CoCl2, 17 h; stronger effect = higher value
# Outline: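 HRE-bla ME-180 cells, overnight plating in Opti-MEM with 0.5% dialyzed FBS; cpd titration + EC50 CoCl2, 17 h, 37 degrees Celsius; CCF4 2.5 h RT; 460/530 nm ratio; AC50.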
# [6] = molecular target: Cytochrome P450 3A4 (Homo sapiens) (UniProt P08684); test: qHTS Assay for Inhibitors and Substrates of Cytochrome P450 3A4 (AID 884); further: nearly all actives have a fitted effect of over 50% in size; further: potency means the concentration at half of the fitted maximal effect
# Outline: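 Luminescent readout of luciferin produced by CYP3A4 (20 nM) dealkylation of Luciferin-PPXE, 25 uM (its KM). NADPH-driven reaction ran 60 min at RT after 10 min compound preincubation; data scaled to 57 uM ketoconazole as 100% inhibition.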
# Cytochrome P450 2D6 (Homo sapiens), sequence (P10635 whole entry, looked up): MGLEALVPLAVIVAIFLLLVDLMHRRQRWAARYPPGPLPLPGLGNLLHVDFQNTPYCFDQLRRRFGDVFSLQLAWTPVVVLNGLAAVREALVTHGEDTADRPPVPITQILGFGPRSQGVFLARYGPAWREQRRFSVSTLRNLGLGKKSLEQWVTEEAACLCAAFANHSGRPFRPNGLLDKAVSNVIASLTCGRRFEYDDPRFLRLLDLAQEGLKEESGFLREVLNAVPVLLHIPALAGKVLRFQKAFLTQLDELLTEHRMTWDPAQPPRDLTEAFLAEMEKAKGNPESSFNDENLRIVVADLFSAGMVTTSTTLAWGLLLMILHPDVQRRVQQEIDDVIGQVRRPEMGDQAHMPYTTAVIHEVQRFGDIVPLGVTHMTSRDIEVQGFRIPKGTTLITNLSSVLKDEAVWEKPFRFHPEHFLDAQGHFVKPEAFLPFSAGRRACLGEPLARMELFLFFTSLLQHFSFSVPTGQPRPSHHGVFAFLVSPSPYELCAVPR
# Cytochrome P450 2C19 (Homo sapiens), sequence (P33261 whole entry, looked up): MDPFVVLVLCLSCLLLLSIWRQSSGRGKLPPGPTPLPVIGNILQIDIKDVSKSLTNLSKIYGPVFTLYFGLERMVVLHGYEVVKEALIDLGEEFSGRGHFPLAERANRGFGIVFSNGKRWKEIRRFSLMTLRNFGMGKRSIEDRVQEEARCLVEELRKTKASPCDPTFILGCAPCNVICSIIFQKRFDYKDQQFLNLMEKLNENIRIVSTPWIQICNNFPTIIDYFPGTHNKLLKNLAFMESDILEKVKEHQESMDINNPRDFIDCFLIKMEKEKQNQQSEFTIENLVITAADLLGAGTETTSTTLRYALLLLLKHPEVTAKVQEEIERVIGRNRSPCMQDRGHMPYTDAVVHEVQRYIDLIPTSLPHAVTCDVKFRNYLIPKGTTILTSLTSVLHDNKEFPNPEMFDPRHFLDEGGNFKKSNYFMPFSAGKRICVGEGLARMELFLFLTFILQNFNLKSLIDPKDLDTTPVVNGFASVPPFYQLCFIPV
# Cytochrome P450 3A4 (Homo sapiens), sequence (P08684 whole entry, looked up): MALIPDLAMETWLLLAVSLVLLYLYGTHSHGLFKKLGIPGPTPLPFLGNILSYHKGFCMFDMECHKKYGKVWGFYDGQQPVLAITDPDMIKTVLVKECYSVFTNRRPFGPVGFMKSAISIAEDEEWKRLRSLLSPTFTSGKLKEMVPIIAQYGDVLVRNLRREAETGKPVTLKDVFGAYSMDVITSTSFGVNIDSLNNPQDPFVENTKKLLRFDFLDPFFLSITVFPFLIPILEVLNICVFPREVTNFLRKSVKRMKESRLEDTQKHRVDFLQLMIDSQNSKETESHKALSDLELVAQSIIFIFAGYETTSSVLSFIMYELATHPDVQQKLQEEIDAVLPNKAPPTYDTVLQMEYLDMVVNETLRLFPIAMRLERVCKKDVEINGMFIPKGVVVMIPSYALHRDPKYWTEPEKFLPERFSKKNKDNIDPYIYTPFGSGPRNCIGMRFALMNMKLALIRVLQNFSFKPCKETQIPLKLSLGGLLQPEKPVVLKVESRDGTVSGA
# Cytochrome P450 2C9 (Homo sapiens), sequence (P11712 whole entry, looked up): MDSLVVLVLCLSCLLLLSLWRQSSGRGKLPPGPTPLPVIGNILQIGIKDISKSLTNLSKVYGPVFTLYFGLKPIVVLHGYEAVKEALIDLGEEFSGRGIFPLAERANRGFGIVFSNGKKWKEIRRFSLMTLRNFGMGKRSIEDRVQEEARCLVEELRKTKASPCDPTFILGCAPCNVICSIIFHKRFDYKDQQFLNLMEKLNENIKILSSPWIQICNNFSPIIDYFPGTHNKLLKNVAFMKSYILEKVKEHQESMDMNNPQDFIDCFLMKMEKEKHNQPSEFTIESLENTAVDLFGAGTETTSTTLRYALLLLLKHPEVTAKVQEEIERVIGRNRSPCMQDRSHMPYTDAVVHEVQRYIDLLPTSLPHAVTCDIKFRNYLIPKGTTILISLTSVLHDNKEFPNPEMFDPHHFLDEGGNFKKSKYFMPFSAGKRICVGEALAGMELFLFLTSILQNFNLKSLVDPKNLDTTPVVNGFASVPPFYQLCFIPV
structure (smiles),measurement,setting,value
COc1ccc(O[C@H]2C=C[C@@H](c3ccccc3)O[C@H]2COC(=O)CC/C(C)=N\OC[C@@H](O)[C@H]2O[C@H]3OC(C)(C)O[C@H]3[C@@H]2O)cc1,Potency,[1],1580 nM (active)
same,"activity change, positive = activation",[2],-92.2% [at 11.4 µM]
same,Potency,[3],5 nM (active)
CCOC(=O)[C@]1(C(NC(=O)OC)c2ccccc2)CCCC1=O (stereo partly specified),Potency,[1],inactive
same,"activity change, positive = activation",[2],-34% [at 11.4 µM]
same,Potency,[4],inactive
same,Potency,[3],1260 nM (active)
C[C@@]12CCC3c4ccc(OC5C=CC(c6ccccc6)OC5CO)cc4CCC3C1CCC2=O (stereo partly specified),Potency,[1],inactive
same,Potency,[2],3160 nM (active)
same,Potency,[4],inactive
same,Potency,[3],inactive
CC(C)CN1CCc2nc(-c3ccccc3)c3c(c2C1)COC(C)C3 (stereo unspecified),Potency,[1],inactive
same,"activity change, positive = activation",[2],-40.3% [at 11.4 µM]
same,Potency,[3],inactive
COC(C1CCCCC1)C(C)C(OCc1cccc(Br)c1)C(C)CO (stereo unspecified),Potency,[1],inactive
same,"activity change, positive = activation",[2],-47.3% [at 11.4 µM]
same,Potency,[4],inactive
same,Potency,[3],1580 nM (active)
COC(=O)NC(c1ccco1)[C@]1(C(C)=O)CCCC1=O (stereo partly specified),Potency,[1],inactive
same,"activity change, positive = activation",[2],-35.9% [at 11.4 µM]
same,Potency,[4],inactive
same,Potency,[3],inactive
O=C1CCC[C@@H](C(C(=O)OCc2ccccc2)C(=O)OCc2ccccc2)C1,Potency,[1],3160 nM (active)
same,"activity change, positive = activation",[2],-39.2% [at 11.4 µM]
same,activation,[5],-22.4%
COc1ccc(-c2ccccc2C2NC(C(=O)O)CCC2C)cc1 (stereo unspecified),Potency,[1],inactive
same,Potency,[4],inactive
same,Potency,[3],inactive
COc1ccc(OC2C=CC(c3ccccc3)OC2CO)c(C(C)=O)c1 (stereo unspecified),Potency,[1],inactive
same,"activity change, positive = activation",[2],-57.7% [at 11.4 µM]
same,Potency,[4],inactive
same,Potency,[3],inactive
N#Cc1ccc(C23CC4(C2)[C@H](CN(Cc2ccc(C(F)(F)F)cc2)[C@@H]4c2ccccc2)C3c2ccc(C(F)(F)F)cc2)cc1 (stereo partly specified),Potency,[6],inactive
CC1=C(C(=O)OCc2ccccc2)C(C2CC2)NC(=O)N1CCCCCC(=O)O (stereo unspecified),Potency,[6],inactive
CO[C@H]1COC(=O)C/C=C\[C@@H](C)COC(=O)[C@H]2CCCN2C(=O)C/C=C\[C@H]1C,Potency,[1],inactive
same,activation,[5],11.3%
CN(C)/C=N/c1cc(=O)[nH]c(=O)n1CC1CC1,Potency,[6],inactive
COC(=O)N1[C@H](C)C=C[C@]1(Cc1ccccc1)C(=O)OC,Potency,[6],inactive
OB(O)c1ccc(Br)cc1,Potency,[6],inactive
CC(C)Cn1c(N)c(C(=O)COC(=O)c2cc(C(F)(F)F)nc3ccccc23)c(=O)n(C)c1=O,Potency,[6],inactive
O=C(O)c1cc(C2CC2)nc2ccccc12,Potency,[6],inactive
COC(=O)[C@@H]1C[C@@]2(O)[C@H](O)[C@H](O)[C@H](O)C[C@H]2N1CC1CCCCC1,Potency,[6],inactive
COc1cc(O)c(C(=O)/C=C/c2ccccc2)c(O)c1,Potency,[1],2000 nM (active)
same,Potency,[4],inactive
same,Potency,[3],1580 nM (active)
CN(C)/C=N/c1cc(=O)n(Cc2ccccc2)c(=O)n1C,Potency,[6],inactive
C#CCCCO/N=C1/[C@H]2O[C@@H]2[C@@H](O)[C@H]2[C@H]1CCn1c(=O)n(Cc3cc4c(cc3Cl)OCO4)c(=O)n12,Potency,[1],inactive
same,Potency,[3],inactive
O=[N+]([O-])c1ccccc1S(=O)(=O)NCC1CCC(CNCC2CCc3ccccc3C2)CC1 (stereo unspecified),Potency,[6],inactive
CC(=O)c1ccc(C2C=CC(O)C(CO)O2)cc1 (stereo unspecified),Potency,[1],inactive
same,Potency,[4],inactive
same,Potency,[3],inactive
Cn1c(=O)c(C(=O)COC(=O)c2cc(C(F)(F)F)nc3ccccc23)c(N)n(Cc2ccccc2)c1=O,Potency,[6],inactive
CC(=O)c1ccsc1B(O)O,Potency,[6],inactive
CC(C)Cn1c(N)c(C(=O)COC(=O)c2cc(C3CC3)nc3ccccc23)c(=O)n(C)c1=O,Potency,[6],inactive
COC(=O)[C@@]1(Cc2ccccc2)C=C[C@@H](C)N1C(C)=O,Potency,[6],inactive
Cn1c(=O)c(C(=O)COC(=O)c2cc(-c3ccccc3)nc3ccccc23)c(N)n(Cc2ccccc2)c1=O,Potency,[6],inactive
O=Cc1ccc(B(O)O)cc1,Potency,[6],inactive
COC(=O)c1ccc(C23CC4(C2)[C@H](CN(CC2CCCCC2)[C@@H]4c2ccccc2)C3c2ccccc2)cc1 (stereo partly specified),Potency,[6],25100 nM (active)
CCC1=C2CC[C@H]3C(=O)N(C)C(=O)[C@H]3[C@H]2[C@@]2(C)C(=O)N(CC3CC3)C(=O)N2C1=O,Potency,[6],inactive
COC(=O)c1ccc(C23CC4(C2)[C@H](CN(Cc2ccc(-c5ccccc5)cc2)[C@@H]4c2ccccc2)C3c2ccccc2)cc1 (stereo partly specified),Potency,[6],inactive
CC1Cc2c(COc3ccccc3)nc3c(c2CO1)CN(CCOc1ccccc1)CC3 (stereo unspecified),Potency,[1],inactive
same,Potency,[4],inactive
same,Potency,[3],inactive
C[C@@H](c1ccccc1)N1C(=O)[C@H]2[C@@H]3[C@H](O)[C@H](O)CC(=O)[C@H]3CC[C@H]2C1=O,Potency,[1],inactive
same,activation,[5],-2.53% and -2.06%
